From PubChem BioAssay (NCI) come the findings set out here.

This is part of a sample that, as a whole, favours compounds with a hit. Of some 79,000 tested, about 15% had one in any assay. A number with no mark means an inactive call. The source made the active and inactive calls. Rule as the data show it: active = growth inhibition above about 70%; inactive = the rest.

This experiment can be described thus: NCI Yeast Anticancer Drug Screen. Data for the rad50EPP+ strain (AID 151).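 Also: 0% = growth of vehicle-treated control cultures.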 Particulars: S. cerevisiae rad50 mutant strain, hits give high values. The protocol: Growth inhibition of yeast strains with defined genetic alterations is measured as a screen for potential anti-cancer activity. Selected strains with alterations in DNA damage repair or cell cycle control were exposed to compounds and growth inhibition was measured relative to vehicle treated controls. The strain used in this assay is rad50EPP+

For `O=[N+]([O-])c1ccc2[nH]c3c(-c4ccccc4)nccc3c2c1`, the growth inhibition is, setting by setting: (at 1.2 µM) 20%; (at 3.7 µM) 43%; (at 11.0 µM) 68%; (at 33.0 µM) 79% (active); (at 100.0 µM) 79% (active).

Consider `CC1=COC2=C(C)C(=O)C(=O)c3c(C)ccc1c32`, for which the growth inhibition was 2% (at 1.2 µM); 7% (at 3.7 µM); 19% (at 11.0 µM); 42% (at 33.0 µM); 60% (at 100.0 µM).

For the compound `N#CCCC1C(C#N)C2(Cl)CC1(Cl)C(Cl)=C2Cl` (stereo not given), the growth inhibition by setting is: (at 1.2 µM) -4%; (at 3.7 µM) -20%; (at 11.0 µM) -22%; (at 33.0 µM) 4%; (at 100.0 µM) 84% (active).

For `CCN(CC)CCNc1ccc(C)c2sc3ccc(O)cc3c(=O)c12`, the growth inhibition (at 1.2 µM) is 37%; the growth inhibition (at 3.7 µM) is 50%; the growth inhibition (at 11.0 µM) was 78% (active); the growth inhibition (at 33.0 µM) is 84% (active); the growth inhibition (at 100.0 µM) is 98% (active).

As for `CN1CCN(C(=O)c2cccc3cccc(C(=O)O)c23)CC1`, the growth inhibition is, setting by setting: (at 1.2 µM) 15%; (at 3.7 µM) 12%; (at 11.0 µM) 10%; (at 33.0 µM) 36%; (at 100.0 µM) 72% (active).

For the compound `COC(=O)C(Cl)(Cl)N=Nc1c(Cl)cc(Cl)c(C)c1Cl`, the growth inhibition by setting is: (at 1.2 µM) 12%; (at 3.7 µM) 83% (active); (at 11.0 µM) 99% (active); (at 33.0 µM) 99% (active); (at 100.0 µM) 99% (active).

In the case of `O=C1C(=C2CCCC2)CCC1CN1CCCCC1` (stereo not given), the growth inhibition by setting is: (at 1.2 µM) 28%; (at 3.7 µM) 36%; (at 11.0 µM) 48%; (at 33.0 µM) 80% (active); (at 100.0 µM) 94% (active).

Take `O=c1[nH]c2c([N+](=O)[O-])cccc2c2ccccc12`: the growth inhibition reads like this: (at 1.2 µM) 5%; (at 3.7 µM) 12%; (at 11.0 µM) 26%; (at 33.0 µM) 52%; (at 100.0 µM) 76% (active).
